Source: ChEMBL document CHEMBL3988442, “University of Dundee, Small-Polar-MMV Screening Library” (2021)

Each compound was assayed against T1, Aspartate--tRNA(Asp/Asn) ligase (Mycobacterium tuberculosis (strain ATCC 25618 / H37Rv)) (UniProt P9WFW3) (assay: Assay for Asp RNA synthetase-1 from Mycobacterium tuberculosis). Settings: 30 µM.
T1 sequence (whole entry): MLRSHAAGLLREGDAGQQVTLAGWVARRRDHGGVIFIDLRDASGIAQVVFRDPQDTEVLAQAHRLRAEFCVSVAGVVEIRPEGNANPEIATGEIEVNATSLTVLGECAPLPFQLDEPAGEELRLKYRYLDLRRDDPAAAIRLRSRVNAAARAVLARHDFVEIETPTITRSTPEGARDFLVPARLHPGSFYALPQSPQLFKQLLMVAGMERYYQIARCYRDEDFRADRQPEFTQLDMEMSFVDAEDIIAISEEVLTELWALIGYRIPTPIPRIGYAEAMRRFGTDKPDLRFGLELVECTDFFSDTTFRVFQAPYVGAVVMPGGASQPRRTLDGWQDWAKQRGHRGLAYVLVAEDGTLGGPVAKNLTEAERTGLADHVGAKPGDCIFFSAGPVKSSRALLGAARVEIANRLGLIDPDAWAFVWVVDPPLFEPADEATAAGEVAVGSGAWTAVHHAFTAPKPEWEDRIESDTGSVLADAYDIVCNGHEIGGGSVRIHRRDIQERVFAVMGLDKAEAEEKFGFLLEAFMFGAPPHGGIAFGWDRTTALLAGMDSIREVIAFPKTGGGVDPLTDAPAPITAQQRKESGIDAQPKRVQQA
Type: functional
Parameters: scale not given: direction of the effect not stated beside the values
`Clc1ccc(-n2cc(CNC3CCc4ncnn4C3)cn2)cc1` (stereo not given) showed a Percent Effect of -5.31%. Compound `CC(=O)N1CCN(CC2CCOc3ccccc3C2)CC1` (stereo not given) has a Percent Effect of 1.75%. `Cc1cc(C(N)=O)ccc1NC(=O)c1nc(N2CCCC2)ncc1Cl` showed a Percent Effect of 1.84%. In the case of `CC(NC(=O)CSCC#N)c1cccc(NC(=O)c2ccccc2)c1` (stereo not given), the Percent Effect is reported as 1.91%. `O=C(c1ccco1)N1CCC2(CCC(=O)N2Cc2cccc(F)c2)CC1` gave a Percent Effect of 1.32%. With `CC(=O)N(Cc1ncc(C)o1)C1CCN(CCNC2CCCCC2)C1` (stereo not given) the Percent Effect was 1.34%. Compound `CN(C)c1nc2c(c(=O)[nH]1)CCN(C(=O)c1cccc3nccnc13)C2` has a Percent Effect of 4.01%. Work on `CN(C)CC1CN(Cc2ccc3c(c2)OCO3)Cc2nccn2C1` (stereo not given) yielded a Percent Effect of 9.35%. `Cn1c(Cn2cccn2)nnc1C1CCN(Cc2cccnc2N)CC1` gave a Percent Effect of -5.74%. `COc1ccc2c(ccn2CCC(=O)O)c1` showed a Percent Effect of -2.82%. Work on `O=C(c1cc(C2CC2)on1)N1CCCC(n2cncn2)C1` (stereo not given) yielded a Percent Effect of -0.789%. For `CCS(=O)(=O)N1CC[C@H](OC)[C@@H]1Cc1ccncc1`, the Percent Effect was -2.52%. With `CCc1ccc(C(=O)O)cc1S(=O)(=O)Nc1ccc(F)c(C#N)c1` the Percent Effect was 4.35%. Compound `Cc1ccc(C(=O)N2CCSCC2)cc1NC(=O)NCCO` has a Percent Effect of 0.137%. In the case of `CS(=O)(=O)c1ccc(NC(=O)NCc2ccc3c(c2)CCC3)cn1`, the Percent Effect is reported as 1.92%. `CCC1CN(Cc2ccccc2)CCN1Cc1nnc(C2CCC2)o1` (stereo not given) showed a Percent Effect of -4.92%. Work on `O=C(c1n[nH]c2ccccc12)N1CCCC1c1noc(C2CC2)n1` (stereo not given) yielded a Percent Effect of -5.34%. With `CCOCCN1CCN(Cc2cccc(C(=O)N(C)C)c2)CC1` the Percent Effect was -3.67%. `CN1[C@@H](C(=O)NCC2CC2)C[C@@H]2CN(Cc3ccco3)C[C@@H]21` was tested, and the Percent Effect was 2.69%. Work on `OC(COc1ccc(F)cc1)CN1CCC(Cn2cccn2)CC1` (stereo not given) yielded a Percent Effect of 1.46%. `COCCNC(=O)[C@H]1CN(Cc2scnc2C)C[C@H]2OCC[C@@H]12` gave a Percent Effect of -3.26%. For `COc1ccc(C2(NC(=O)CCn3cncn3)CCCCC2)cc1`, the Percent Effect was -7.19%. `Cc1ncc(CNC(=O)c2nn(C)c3c2CS(=O)(=O)CC3)s1` gave a Percent Effect of -7.14%. For `Cc1ncc(CNC(=O)CCOc2ccccc2)c(C2CCCN2C)n1` (stereo not given), the Percent Effect was 5.05%. `CN(CC1CCCCC1)C(=O)c1ccc(-n2ncc(C#N)c2N)cc1` showed a Percent Effect of -2.55%. Work on `CC(O)CN1CCC(CNCc2ccccc2OC(F)(F)F)CC1` (stereo not given) yielded a Percent Effect of -1.43%. With `CNC(=O)CCNC(=O)c1cccc(Cn2nc(C)cc2C)c1` the Percent Effect was -3.31%. In the case of `CNC(=O)c1cc2c(nc1N(C)C)CCN(S(=O)(=O)C1CC1)CC2`, the Percent Effect is reported as 0.364%. In the case of `O=C1NCCN1C1CCN(Cc2nc(-c3ccoc3)no2)CC1`, the Percent Effect is reported as -7.34%. `Cc1cccc(C(=O)N2C[C@@H]3CCN(c4cccnc4)C[C@@H]3C2)c1` was tested, and the Percent Effect was 3.96%. `c1cc(CNCC2CNc3ccnn3C2)cc(N2CCCCC2)n1` (stereo not given) gave a Percent Effect of -2.55%. In the case of `O=C(c1ccc(Cl)cc1)N1CCCn2nnc(Cn3cccn3)c2C1`, the Percent Effect is reported as -1.14%. Compound `Cc1cc(C)n(CC2CN(CC(=O)Nc3c(C)n[nH]c3C)CCO2)n1` (stereo not given) has a Percent Effect of -0.486%. With `CCOc1ccccc1OC1CCN(C(=O)c2ccc(=O)[nH]n2)CC1` the Percent Effect was -5.79%. Work on `CCn1nc(C(C)C)cc1C(=O)NCCCOC` yielded a Percent Effect of -1.73%. `CCCn1ncc2c(C(=O)Nc3n[nH]c(SC)n3)cc(C3CC3)nc21` showed a Percent Effect of -6.49%. For `O=C(NCC(F)F)N1CCC(n2ccc(C(F)(F)F)n2)CC1`, the Percent Effect was -6.76%. With `CCc1ccccc1-n1nnc(C(=O)O)c1-c1ccccn1` the Percent Effect was 6.47%. `Cc1cc(C)cc(OCCC(=O)N2CCOCC2c2ncon2)c1` (stereo not given) showed a Percent Effect of 5.48%. `Cc1c[nH]nc1C1CCN(S(=O)(=O)N(C)C)CC1` was tested, and the Percent Effect was 2.31%.

What follows are compounds tested against Shiga toxin 2 (Escherichia coli O157:H7) (UniProt P09385+P09386) (assay: E. coli 0.157:H7 Shiga Toxin SOP - stx2 screening assay). Settings: 30 µM.
Type: functional
Parameters: scale not given: direction of the effect not stated beside the values
Compound `Clc1ccc(-n2cc(CNC3CCc4ncnn4C3)cn2)cc1` (stereo not given) has a Percent Effect of -39.9%. Compound `CC(=O)N1CCN(CC2CCOc3ccccc3C2)CC1` (stereo not given) has a Percent Effect of -26.3%. Compound `Cc1cc(C(N)=O)ccc1NC(=O)c1nc(N2CCCC2)ncc1Cl` has a Percent Effect of -35.5%. `CC(NC(=O)CSCC#N)c1cccc(NC(=O)c2ccccc2)c1` (stereo not given) showed a Percent Effect of 6.38%. In the case of `O=C(c1ccco1)N1CCC2(CCC(=O)N2Cc2cccc(F)c2)CC1`, the Percent Effect is reported as -6.58%. `CC(=O)N(Cc1ncc(C)o1)C1CCN(CCNC2CCCCC2)C1` (stereo not given) gave a Percent Effect of -30.8%. `CN(C)c1nc2c(c(=O)[nH]1)CCN(C(=O)c1cccc3nccnc13)C2` gave a Percent Effect of -35%. `CN(C)CC1CN(Cc2ccc3c(c2)OCO3)Cc2nccn2C1` (stereo not given) showed a Percent Effect of 4.74%. `Cn1c(Cn2cccn2)nnc1C1CCN(Cc2cccnc2N)CC1` was tested, and the Percent Effect was -18.3%. With `COc1ccc2c(ccn2CCC(=O)O)c1` the Percent Effect was -49%. With `O=C(c1cc(C2CC2)on1)N1CCCC(n2cncn2)C1` (stereo not given) the Percent Effect was -16.7%. `CCS(=O)(=O)N1CC[C@H](OC)[C@@H]1Cc1ccncc1` gave a Percent Effect of -2.84%. `CCc1ccc(C(=O)O)cc1S(=O)(=O)Nc1ccc(F)c(C#N)c1` showed a Percent Effect of -1.93%. `Cc1ccc(C(=O)N2CCSCC2)cc1NC(=O)NCCO` was tested, and the Percent Effect was 5.64%. Work on `CS(=O)(=O)c1ccc(NC(=O)NCc2ccc3c(c2)CCC3)cn1` yielded a Percent Effect of -9.09%. In the case of `CCC1CN(Cc2ccccc2)CCN1Cc1nnc(C2CCC2)o1` (stereo not given), the Percent Effect is reported as -9.86%. For `O=C(c1n[nH]c2ccccc12)N1CCCC1c1noc(C2CC2)n1` (stereo not given), the Percent Effect was 9.03%. `CCOCCN1CCN(Cc2cccc(C(=O)N(C)C)c2)CC1` gave a Percent Effect of -26.9%. `CN1[C@@H](C(=O)NCC2CC2)C[C@@H]2CN(Cc3ccco3)C[C@@H]21` gave a Percent Effect of -1.45%. Work on `OC(COc1ccc(F)cc1)CN1CCC(Cn2cccn2)CC1` (stereo not given) yielded a Percent Effect of -35.3%. `COCCNC(=O)[C@H]1CN(Cc2scnc2C)C[C@H]2OCC[C@@H]12` was tested, and the Percent Effect was 0.32%. In the case of `COc1ccc(C2(NC(=O)CCn3cncn3)CCCCC2)cc1`, the Percent Effect is reported as 1.34%. `Cc1ncc(CNC(=O)c2nn(C)c3c2CS(=O)(=O)CC3)s1` was tested, and the Percent Effect was -24.6%. `Cc1ncc(CNC(=O)CCOc2ccccc2)c(C2CCCN2C)n1` (stereo not given) was tested, and the Percent Effect was -10.2%. With `CN(CC1CCCCC1)C(=O)c1ccc(-n2ncc(C#N)c2N)cc1` the Percent Effect was -24.4%. `CC(O)CN1CCC(CNCc2ccccc2OC(F)(F)F)CC1` (stereo not given) gave a Percent Effect of 5.19%. In the case of `CNC(=O)CCNC(=O)c1cccc(Cn2nc(C)cc2C)c1`, the Percent Effect is reported as -15.4%. For `CNC(=O)c1cc2c(nc1N(C)C)CCN(S(=O)(=O)C1CC1)CC2`, the Percent Effect was -4.82%. `O=C1NCCN1C1CCN(Cc2nc(-c3ccoc3)no2)CC1` gave a Percent Effect of -21.2%. Work on `Cc1cccc(C(=O)N2C[C@@H]3CCN(c4cccnc4)C[C@@H]3C2)c1` yielded a Percent Effect of -5.99%. `c1cc(CNCC2CNc3ccnn3C2)cc(N2CCCCC2)n1` (stereo not given) showed a Percent Effect of -110%. Work on `O=C(c1ccc(Cl)cc1)N1CCCn2nnc(Cn3cccn3)c2C1` yielded a Percent Effect of -4.47%. `Cc1cc(C)n(CC2CN(CC(=O)Nc3c(C)n[nH]c3C)CCO2)n1` (stereo not given) was tested, and the Percent Effect was 6.68%. `CCOc1ccccc1OC1CCN(C(=O)c2ccc(=O)[nH]n2)CC1` showed a Percent Effect of 32.3%. Compound `CCn1nc(C(C)C)cc1C(=O)NCCCOC` has a Percent Effect of 3.47%. `CCCn1ncc2c(C(=O)Nc3n[nH]c(SC)n3)cc(C3CC3)nc21` showed a Percent Effect of -0.011%. Compound `O=C(NCC(F)F)N1CCC(n2ccc(C(F)(F)F)n2)CC1` has a Percent Effect of -7.64%. `CCc1ccccc1-n1nnc(C(=O)O)c1-c1ccccn1` was tested, and the Percent Effect was -3.21%. With `Cc1cc(C)cc(OCCC(=O)N2CCOCC2c2ncon2)c1` (stereo not given) the Percent Effect was 33.2%. In the case of `Cc1c[nH]nc1C1CCN(S(=O)(=O)N(C)C)CC1`, the Percent Effect is reported as -2.83%.
